Laboratory results taken from PubChem BioAssay AID602332 (National Center for Advancing Translational Sciences (NCATS), 2012).
Values joined by “and” are separate entries in the source; they are usually repeats but may differ in a detail not shown here. Equal entries are not always repeated. The campaign covered roughly 420,000 compounds. About 75 (0.02%) were called active. This is one part of a sample in which actives are shown more often than they occur. The call rests on the fitted dose curve; in most records, active means well fitted activation curve with a large enough effect; inconclusive means small, poorly fitted or top-dose-only effect; inactive means no such curve, though single readings can be large or run the other way.
Potency means the concentration at half of the fitted maximal effect.

Test: qHTS for Inducers of the Endoplasmic Reticulum Stress Response (ERSR) in Human Glioma: qHTS; further: nearly all actives have a fitted effect of over 35% in size; on activation: % of control where 0% means no effect
Conditions: U87-MG GRP78 promoter luciferase reporter, 16 h; activation: hits give high values
Excerpt: Primary protein unfolding takes place for many diseases, including diabetes and hypoxia, , and triggers a reaction in the cells called ER stress response (ERSR). ). ERSR is designed as a repair mechanism, but ultimately leads to cell death via apoptosis if conditions triggering protein unfolding persist (1). The molecular clue to ERSR activation is the enhancement of the expression of key molecular chaperones, including the glucose regulated protein (GRP) 78. GRP78 is the main sensor for protein folding and the main actuator of the ERSR.
In a collaboration between the Southern Research Institute and the NIH Chemical Genomics Center, a cell based screen was developed that reliably uses GRP78 as a sensor to identify small molecules as inducers of ERSR. In resting conditions, GRP78 binds proteins and acts as a natural repressor. Once unfolded proteins are present in the ER, GRP78 releases some of the repressors and binds to the unfolded proteins. The release of the repressors executes the ERSR program. Using a human glioma cell line in a miniaturized, luminescent format, a high-throughput screen was developed to identify actuators of the ERSR.
(1) Soboloff, J. and S. A. Berger (2002). "Sustained ER Ca2+ depletion suppresses protein synthesis and induces activation-enhanced cell death in mast cells." J Biol Chem 277(16): 13812-20.
NIH Chemical Genomics Center [NCGC]
NIH Molecular Libraries Probe Centers Network [MLPCN]
Assay Submitter (PI): Maurizio Grimaldi, Southern Research Institute
Stable transfected human glioma cell line, U87-MG, are dispensed at density 1000 cells/well into Greiner white solid bottom 1536-well assay plates. Compounds are transferred via Kalypsys pin tool equipped with 1536-pin array (10nl slotted pins, V&P Scientific, San Diego, CA). The assay plates will be incubated for 16 hours and developed by adding appropriate quantities of the Promega Bright Glo reagent. The plates will be incubated at room temperature for 10 minutes prior to being transferred into a ViewLux high-throughput CCD imager (PerkinElmer), wherein end-point measurements of luminescence are acquired.
With `O=C(NCC1(N2CCCCC2)CCCCC1)c1cccc(S(=O)(=O)Nc2ccccc2Cl)c1` the activation was -4.77% (inactive). In the case of `COC(=O)c1c(OCc2ccc(F)cc2)cc(=O)n2c1CCN(Cc1ccc3cccnc3c1)CC2`, the activation is reported as -4.1% (inactive). In the case of `CN(C)c1ccc(CN2CCOc3ccc(CN4CCC(O)(c5cccnc5)CC4)cc3C2)cc1`, the activation is reported as -1.82% (inactive). For `COc1ccc(C(=O)N2CCC3(CCCN(C(c4ccccc4)c4ccccc4)C3)CC2)cc1`, the activation was -2.87% (inactive). For `CO[C@H]1C[C@@H](O[C@@H]2[C@@H](C)O[C@@H](O[C@@H]3/C(C)=C/CC4C[C@@H](C[C@]5(C=C[C@@H](C)[C@H](C6CCCCC6)O5)O4)OC(=O)[C@@H]4C=C(C)[C@@H](O)[C@H]5OC/C(=C\C=C\[C@@H]3C)[C@]54O)C[C@H]2OC)O[C@@H](C)[C@@H]1O`, the activation was -9.58% (inactive). With `COCCN1CCN(C(=O)c2sc3ncnc(NCC4CCCO4)c3c2C)CC1` (stereo unspecified) the activation was -1.15% (inactive). With `CO/N=C(\C(=O)N[C@@H]1C(=O)N2C(C(=O)O)=C(Cn3nnc(C)n3)CS[C@H]12)c1csc(N)n1` the activation was -1.86% (inactive). For `CCOC(=O)[C@]1(C(/C=C/c2ccco2)NC(=O)OC)CCCC1=O` (stereo partly specified), the activation was -4.35% (inactive). In the case of `COc1ccccc1C1CN(CCNC(=O)C2=CCCC2)Cc2ccccc2O1` (stereo unspecified), the activation is reported as -2% (inactive). With `O=c1cc(-c2ccc(O)cc2)oc2c([C@@H]3O[C@H](CO)[C@@H](O)[C@H](O)[C@H]3O)c(O)cc(O)c12` the activation was -0.663% (inactive). For `COc1ccc(CN2CCC3(CCC(CNC(=O)c4ccco4)O3)CC2)cc1OC` (stereo unspecified), the activation was 0.172% (inactive). With `COCC1CCCN(Cc2ccc3c(c2)CN(C(=O)c2ccnn2C)CCO3)C1` (stereo unspecified) the activation was -2.07% (inactive). For `O=C(CCN1Cc2ccccc2OC(c2ccccc2)C1)N[C@@H]1CS(=O)(=O)C[C@H]1O` (stereo partly specified), the activation was -4.81% (inactive). In the case of `Cc1cc(C)cc(C#CC2C=CC(Oc3ccc(C4CCCC4)cc3)C(CO)O2)c1` (stereo unspecified), the activation is reported as -1.34% (inactive). In the case of `C=COC(=O)N1CCN(/[N+]([O-])=N/Oc2ccc([N+](=O)[O-])cc2[N+](=O)[O-])CC1`, the activation is reported as -11% (inactive). With `CC[C@H](C)[C@H](NC(=O)[C@H](Cc1ccc(O)cc1)NC(=O)[C@@H](NC(=O)[C@H](CCCN=C(N)N)NC(=O)[C@@H](N)CC(=O)O)C(C)C)C(=O)N[C@@H](Cc1cnc[nH]1)C(=O)N1CCC[C@H]1C(=O)N[C@@H](Cc1ccccc1)C(=O)O` the activation was -0.592% (inactive). For `C#CCC(C(=O)OC)(C(=O)OC)C(C[N+](=O)[O-])c1ccccc1` (stereo unspecified), the activation was -5.05% (inactive). For `Cc1ccc(-c2ccc(C(=O)N3CCc4nnc(CNC(=O)c5ccccc5)n4CC3)cc2)cc1`, the activation was -3.28% (inactive). For `COc1cc(C[C@H]2NCCc3cc(O)c(O)cc32)cc(OC)c1OC`, the activation was -2.86% (inactive). In the case of `Cc1ccc(-c2ccnc(-n3ncc(C(=O)N(C)Cc4cccc5ncccc45)c3C3CC3)n2)o1`, the activation is reported as -4.64% (inactive). For `COc1ccc(COC(=O)N/N=C2/C[C@@H](O)[C@@H](O)[C@@H]3[C@@H]4C(=O)N([C@@H](C)c5ccccc5)C(=O)[C@H]4CC[C@@H]23)cc1`, the activation was -1.75% (inactive). For `Cc1cc(C(=O)NCC2Cc3cccc(-c4cncnc4)c3O2)c(C)o1` (stereo unspecified), the activation was -0.609% (inactive). In the case of `CCCNC(=O)OC[C@@H]1O[C@H](c2ccccc2)C=C[C@@H]1Oc1ccc(OC)cc1`, the activation is reported as -2.78% (inactive). With `Cc1c(O)cc2c(c1C)O[C@](C)(CCC[C@H](C)CCC[C@H](C)CCCC(C)C)CC2` the activation was -2.5% (inactive). For `C/C(CCN1CCCCc2nc(C)c(C)cc21)=N\O[C@@H](C)c1cn([C@@H]2COC[C@@H]2O)nn1`, the activation was -4.19% (inactive). In the case of `CCCN(CC)[C@@H](CC)C(=O)Nc1c(C)cccc1C`, the activation is reported as -4.31% (inactive). For `COc1ccc(/C=C/NC(=O)c2ccc(OC)cc2)cc1`, the activation was -1.95% (inactive). With `COc1cc(=O)n2c(c1C(=O)NC(C)c1ccco1)CCN(C(=O)c1cn3ccc(C)cc3n1)CC2` (stereo unspecified) the activation was -2.08% (inactive). With `COc1ccccc1C1CN(Cc2ccccc2O)Cc2ccccc2O1` (stereo unspecified) the activation was -2.43% (inactive). In the case of `CC(C)[C@@H](OCc1ccccc1)[C@H](C)/C=N\OC[C@@H](C)[C@H](OCc1ccccc1)C(C)C`, the activation is reported as -2.4% (inactive). For `C=CCOC(=O)C(C(C)=O)C(NC(=O)OC)c1ccccc1` (stereo unspecified), the activation was -3.7% (inactive). For `CC(C)(C)c1ccc(C(=O)C[N+]2(C)CCCc3ccccc32)cc1` (stereo unspecified), the activation was -4.17% (inactive). In the case of `Cc1cc(-c2ccnc(-n3ncc(C(=O)NC(C)(C)CO)c3C3CC3)n2)c(C)s1`, the activation is reported as -3.21% (inactive). For `COc1ccc2c(c1)CCc1cnc(-n3ncc(C(=O)NCc4cccnc4)c3C3CC3)nc1-2`, the activation was -2.79% (inactive). For `Cc1[nH]c2c(C(=O)NCC3Cc4cccc(-c5cccnc5)c4O3)cccc2c1C` (stereo unspecified), the activation was -3.83% (inactive). For `CO[C@H]1[C@H](NC(=O)C(C)C)c2ccccc2C12CCN(Cc1cnc(N(C)C)s1)CC2`, the activation was -3.14% (inactive). With `CC1(C)OC(C(O)(c2ccccc2)c2ccccc2)C(C(O)(c2ccccc2)c2ccccc2)O1` (stereo unspecified) the activation was -4.02% (inactive). In the case of `COC(=O)C1=C(C)N(Cc2ccccc2)C2=C3C(=O)N(c4ccccc4)C(=O)C3[C@@](O)(C(=O)OC)C(=O)N2C1c1ccccc1` (stereo partly specified), the activation is reported as -1.87% (inactive) and -3.39% (inactive). With `Cc1ccc(/C=C(\C#N)C(=O)Nc2cc(C)ccc2C)cc1` the activation was -3.56% (inactive). For `COc1ccc(-n2c(CNC(=O)c3cc(C(F)(F)F)ccc3Cl)nnc2SC)cc1`, the activation was -6.93% (inactive). In the case of `COc1ccc(F)c(CN2CCC3(CCC(CNC(=O)c4ccn(C)n4)O3)CC2)c1` (stereo unspecified), the activation is reported as -4.54% (inactive). For `O=c1c(CN2CCOc3ccc(CN4CCC(Oc5cccnc5)CC4)cc3C2)coc2ccccc12`, the activation was -1.61% (inactive). With `Cc1cccc(CNC(=O)c2cnn(-c3nccc(-c4ccccc4F)n3)c2C2CC2)n1` the activation was -2.43% (inactive). With `COc1ccc2c(c1)CCc1cnc(-n3ncc(C(=O)NCCN4CCOCC4)c3C)nc1-2` the activation was 5.73% (inactive). With `CCOC(=O)N/N=C1/C[C@@H](O)[C@@H](O)[C@@H]2[C@@H]3C(=O)N(CC)C(=O)[C@H]3CC[C@H]12` the activation was -5.32% (inactive). With `COC(=O)[C@@H]1CC[C@H](C)[C@@H](c2ccc(C)cc2)N1C(=O)c1ccc(/C=N\O[C@@H](C)c2cn([C@H](CO)Cc3ccccc3)nn2)cc1` the activation was -4.74% (inactive) and -2.82% (inactive). For `CN(C)c1ccc(/C=C/C=C/c2ccnc3ccccc23)cc1`, the activation was -3.58% (inactive). With `CC[C@H](C)[C@H](NC(=O)[C@@H](N)CCC(=O)O)C(=O)N[C@@H](CC(C)C)C(=O)N[C@@H](CC(=O)O)C(=O)N[C@H](C(=O)N1CCC[C@H]1C(=O)N[C@@H](CO)C(=O)N[C@H](C(=O)O)[C@@H](C)O)C(C)C` the activation was -2.27% (inactive). In the case of `CC[C@H](C)[C@H](NC(=O)[C@H](Cc1cnc[nH]1)NC(=O)[C@@H](N)CCC(=O)O)C(=O)N1CCC[C@H]1C(=O)N[C@@H](C)C(=O)O`, the activation is reported as -2.54% (inactive). With `CCOC(OCC)OCC` the activation was 3.31% (inactive). For `C=C1/C(=C\C=C2\CCCC3(C)C2CCC3C(C)/C=C/C(O)C2CC2)CC(O)CC1O` (stereo unspecified), the activation was -9.49% (inactive). With `Cc1cc(C)cc(CN2CCc3nnc(C(NS(C)(=O)=O)C(C)C)n3CC2)c1` (stereo unspecified) the activation was -4.09% (inactive). In the case of `C=C(C)C1CC=C(C)C(O)C1` (stereo unspecified), the Potency is reported as 11.2 µM (active). For `CC(=O)/C(C)=N\O`, the activation was -3.3% (inactive). For `C[C@H]1CC[C@H](C(=O)O)N[C@@H]1c1ccc(C#Cc2ccccc2)cc1`, the activation was -4.8% (inactive). For `CC(CCC(=O)O)C1CCC2C3C(O)C[C@@H]4CC(O)CC[C@@]4(C)C3CC[C@@]12C` (stereo partly specified), the activation was -5.26% (inactive) and -4.28% (inactive). With `Cn1c(=O)c(CCc2ccccc2)nc2cnc(Nc3ccccc3)nc21` the activation was -3.93% (inactive). In the case of `CCc1noc(C)c1C(=O)NCCN1Cc2cc(OC)ccc2OC(CC)C1` (stereo unspecified), the activation is reported as -4.48% (inactive). With `COc1cccc([C@H]2Oc3ccc(OC)cc3/C(=N\OCC[C@@H]3C=C[C@H](OC(C)=O)[C@H](COC(C)=O)O3)[C@@H]2O)c1` the activation was -2.8% (inactive). With `COc1cc(=O)n2c(c1C(=O)NC(C)c1ccco1)CCN(Cc1cc(C)cc(C)c1)CC2` (stereo unspecified) the activation was -3.17% (inactive). For `CC(=O)Nc1cc(C(=O)N2CCc3c(Cl)cccc3C2)cc2ncn(CCc3ccccn3)c12`, the activation was -1.89% (inactive). For `COc1ccccc1-c1ccnc(-n2ncc(C(=O)NCCc3ccncc3)c2C)n1`, the activation was -0.593% (inactive). For `O=c1c(O)c(-c2ccc(O)cc2)oc2ccccc12`, the activation was -1.19% (inactive). In the case of `CCOCCOC(=O)C(C)Oc1ccc(Oc2ncc(C(F)(F)F)cc2Cl)cc1` (stereo unspecified), the activation is reported as 3.45% (inactive). In the case of `CCC(C)C1OC2(C=CC1C)CC1CC(C/C=C(/C)C(OC3CC(OC)C(OC4CC(OC)C(NC(C)=O)C(C)O4)C(C)O3)C(C)/C=C\C=C3\COC4C(O)C(C)=CC(C(=O)O1)C34O)O2` (stereo unspecified), the activation is reported as -10.3% (inactive). For `CN(C)C(=O)[C@@H]1C[C@@H](Sc2nc3ccccc3[nH]2)CN1Cc1ccc(Cl)cc1`, the activation was -3.23% (inactive). In the case of `COc1ccc2c(c1)NC(=O)C2CC(=O)N1CCOc2c(cc(-c3cnc4ccccc4c3)cc2OC)C1` (stereo unspecified), the activation is reported as -6.72% (inactive). For `CO[C@@H]1COC(=O)C/C=C\[C@H](C)[C@@H](NS(=O)(=O)c2ccc(C)cc2)COC(=O)C/C=C\[C@@H]1C`, the activation was -3.94% (inactive) and -2.29% (inactive). In the case of `COc1ccccc1-c1ccnc(-n2ncc(C(=O)NCCCN3CCOCC3)c2C)n1`, the activation is reported as -5.22% (inactive). For `CCCCc1nn(-c2ccccc2C(F)(F)F)c(=O)n1Cc1ccc(-c2ccccc2S(=O)(=O)NC(=O)c2sccc2C)cc1`, the activation was -2.91% (inactive). In the case of `COc1ccccc1C(=O)N[C@@H]1c2ccccc2C2(CCN(C(=O)c3csnn3)CC2)[C@H]1OC`, the activation is reported as 0.874% (inactive).
